Laboratory results taken from PubChem BioAssay AID504333 (National Center for Advancing Translational Sciences (NCATS), 2011).
The campaign covered roughly 360,000 compounds. About 16,000 (4.4%) were called active. About 9% were inconclusive and are not listed. What follows is part of a selection rich in actives, with near analogues and random picks from the rest. A call without a number means that no potency is given here. Values without a mark were called inactive. Calls follow the shape of the dose curve; as a rule, active = well fitted inhibition curve with a large enough effect; inconclusive = small, poorly fitted or top-dose-only effect; inactive = no such curve, though single readings can be large or run the other way.

Target: Bromodomain adjacent to zinc finger domain protein 2B (Homo sapiens) (UniProt Q9UIF8)
Sequence (Q9UIF8 whole entry, looked up, the tested form may be a part): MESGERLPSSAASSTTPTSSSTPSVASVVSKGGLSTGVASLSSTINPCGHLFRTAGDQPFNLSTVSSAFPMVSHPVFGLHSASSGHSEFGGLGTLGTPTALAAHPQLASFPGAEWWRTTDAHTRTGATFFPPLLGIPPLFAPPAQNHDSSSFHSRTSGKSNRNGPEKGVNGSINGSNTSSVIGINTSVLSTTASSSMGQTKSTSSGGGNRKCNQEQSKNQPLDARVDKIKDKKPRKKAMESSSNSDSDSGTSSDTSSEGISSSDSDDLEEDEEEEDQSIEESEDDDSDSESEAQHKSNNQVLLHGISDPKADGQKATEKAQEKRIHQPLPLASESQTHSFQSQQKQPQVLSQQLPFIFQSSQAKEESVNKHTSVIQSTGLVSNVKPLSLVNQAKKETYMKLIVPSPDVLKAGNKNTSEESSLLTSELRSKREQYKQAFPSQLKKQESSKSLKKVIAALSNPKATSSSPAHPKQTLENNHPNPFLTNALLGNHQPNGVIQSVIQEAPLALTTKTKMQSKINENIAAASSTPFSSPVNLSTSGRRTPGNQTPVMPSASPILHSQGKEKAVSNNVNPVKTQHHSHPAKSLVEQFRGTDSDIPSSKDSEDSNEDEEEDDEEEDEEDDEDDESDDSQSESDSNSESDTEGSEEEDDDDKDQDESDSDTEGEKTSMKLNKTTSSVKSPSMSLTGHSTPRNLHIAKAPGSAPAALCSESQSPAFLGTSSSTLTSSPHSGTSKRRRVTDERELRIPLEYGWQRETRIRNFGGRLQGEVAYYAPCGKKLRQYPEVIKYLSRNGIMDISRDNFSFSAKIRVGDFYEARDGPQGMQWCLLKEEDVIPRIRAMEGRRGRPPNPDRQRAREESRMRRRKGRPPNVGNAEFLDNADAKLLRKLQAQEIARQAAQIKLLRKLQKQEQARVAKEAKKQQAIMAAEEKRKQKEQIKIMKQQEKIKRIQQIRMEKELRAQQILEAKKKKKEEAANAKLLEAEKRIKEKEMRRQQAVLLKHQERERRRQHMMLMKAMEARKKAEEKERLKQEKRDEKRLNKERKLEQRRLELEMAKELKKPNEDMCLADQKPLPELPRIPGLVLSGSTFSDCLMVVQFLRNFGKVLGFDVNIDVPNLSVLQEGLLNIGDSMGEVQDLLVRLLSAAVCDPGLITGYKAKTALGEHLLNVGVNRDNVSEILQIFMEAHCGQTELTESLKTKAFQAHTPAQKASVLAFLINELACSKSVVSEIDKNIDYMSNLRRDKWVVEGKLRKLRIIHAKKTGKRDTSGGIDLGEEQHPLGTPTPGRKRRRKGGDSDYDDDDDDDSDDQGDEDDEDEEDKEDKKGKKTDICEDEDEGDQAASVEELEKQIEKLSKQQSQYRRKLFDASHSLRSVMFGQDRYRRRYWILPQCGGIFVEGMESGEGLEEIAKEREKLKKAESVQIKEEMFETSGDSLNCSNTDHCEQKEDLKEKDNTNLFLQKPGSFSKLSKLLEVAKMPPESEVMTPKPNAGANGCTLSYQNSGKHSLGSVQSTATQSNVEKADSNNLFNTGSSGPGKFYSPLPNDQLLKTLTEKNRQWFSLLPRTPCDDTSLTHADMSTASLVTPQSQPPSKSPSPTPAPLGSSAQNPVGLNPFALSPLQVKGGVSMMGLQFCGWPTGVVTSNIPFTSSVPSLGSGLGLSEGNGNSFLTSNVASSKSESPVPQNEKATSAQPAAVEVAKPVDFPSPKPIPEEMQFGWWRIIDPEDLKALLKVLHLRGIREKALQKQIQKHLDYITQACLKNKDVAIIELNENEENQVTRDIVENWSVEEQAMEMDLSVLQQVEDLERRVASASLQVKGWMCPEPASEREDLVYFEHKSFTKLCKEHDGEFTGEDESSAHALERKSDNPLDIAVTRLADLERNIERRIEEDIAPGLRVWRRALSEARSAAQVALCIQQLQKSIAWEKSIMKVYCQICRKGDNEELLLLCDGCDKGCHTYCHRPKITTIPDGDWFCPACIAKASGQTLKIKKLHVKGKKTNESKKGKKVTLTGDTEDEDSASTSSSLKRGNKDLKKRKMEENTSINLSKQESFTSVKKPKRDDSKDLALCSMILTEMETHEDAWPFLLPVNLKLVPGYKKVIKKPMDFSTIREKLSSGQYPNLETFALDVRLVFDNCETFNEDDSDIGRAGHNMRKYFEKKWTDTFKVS
Test: qHTS Assay for Inhibitors of BAZ2B; also: nearly all actives have a fitted effect of over 60% in size
Conditions: AlphaScreen BAZ2B-H3K14Ac peptide displacement; series mostly up to 114 µM
Procedure, shortened: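 BAZ2B 50 nM plus b-H3(5-23)K14Ac 50 nM, PBS pH 7.4/0.01% Tween-20, 30 min RT; compound added (max 110 uM), 30 min RT; streptavidin donor/Ni-chelate acceptor beads 10 ug/mL final, 20 min dark; AlphaScreen read.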
Potency is read from the fitted curve at half-maximal effect.

Compound	Potency	activity change, negative = inhibition
Cc1oc2c(C)c3oc(=O)c(CC(=O)N[C@@H](CC(C)C)C(=O)N[C@@H](Cc4ccccc4)C(=O)O)c(C)c3cc2c1C	35.5 µM (active)	–
COCCNC(=O)c1ccc2c(c1)N(Cc1cccc(Cl)c1)C(=O)c1ccccc1S2(=O)=O	inactive	–
COC(=O)c1ccc(/C=N/NC(=O)C(=O)N2CCCCCC2)cc1	inactive	–
CCc1ccccc1NC(=O)c1ccc2nc(CCc3ccccc3)oc2c1	inactive	–
O=C(CC(=O)N/N=C\c1ccc(F)cc1)NCCc1ccccc1	inactive	–
CC(NC(=O)c1ccco1)C(=O)Nc1nc(-c2ccccn2)cs1 (stereo unspecified)	22.4 µM (active)	–
CSc1ncc(C(=O)NCc2ccccc2Cl)c(C(F)(F)F)n1	inactive	–
COc1ccc(S(=O)(=O)c2c(Nc3ccc(C)cc3)sc(C(=O)c3ccc(C)cc3)c2N)cc1	inactive	–
Cc1c(C)c(C)c2[nH]c(=S)[nH]c2c1C	inactive	–
O=C(Nc1cc2c3c(c1)C1CCCC1CN3CC1CCCC21)c1ccc([N+](=O)[O-])cc1 (stereo unspecified)	11.2 µM (active)	–
COc1ccccc1CNC(=O)NCc1noc2ccc(C)cc12	inactive	–
CCOC(=O)C1Sc2[nH]c(=O)sc2C(c2ccc(Cl)cc2)C1C(=O)OCC (stereo unspecified)	50.1 µM (active)	–
CCn1c(C(=O)Nc2cc(Cl)ccc2C)cc2sc(Cl)cc21	inactive	–
Cc1cccc(C)c1-n1ncc(C(=O)NCCCN2CCCCC2)c1C1CCN(C(=O)OC(C)(C)C)CC1	inactive	–
O=C1CC(c2nnc(Cc3ccc(Cl)cc3)o2)CN1c1ccccc1 (stereo unspecified)	inactive	–
CCCN(CCC)C(=O)C(Cc1ccccc1)NS(=O)(=O)c1ccc2c(c1)c(=O)n(C)c(=O)n2C (stereo unspecified)	inactive	–
O=c1[nH]n(-c2ccc([N+](=O)[O-])cc2)c(=O)c2ccccc12	inactive	–
CCN1CCC2(CC1)N=C(c1ccc(F)cc1)C(=S)N2C(=O)c1ccc(C)cc1	44.7 µM (active)	–
CN(C)S(=O)(=O)c1cccc(-c2nn(-c3ccccc3)cc2/C=C2\SC(=S)N(CC(=O)O)C2=O)c1	50.1 µM (active)	–
CCOC(=O)COc1cc(OCC(=O)OCC)c2c(=O)cc(-c3ccccc3)oc2c1	inactive	–
CCOC(=O)c1scc(-c2ccccc2)c1S(=O)(=O)Nc1ccccc1F	inactive	–
CCOc1cc2[nH]c(=O)n(Cc3ccc(C(=O)NCCN(CC)CC)cc3)c(=O)c2cc1OCC	inactive	–
CCOc1ccccc1C(=O)NCc1ccc2c(c1)CCN2C(=O)c1ccc(F)cc1	inactive	–
COc1cc(C2C(C#N)=C(N)Oc3n[nH]c(-c4ccccn4)c32)cc(OC)c1OC (stereo unspecified)	inactive	–
COc1ccc(NC(=O)CN2CCCN(Cc3ccccc3)S2(=O)=O)cc1	inactive	–
COC(=O)C1=C(C)NC(=O)CC1c1ccccc1OC (stereo unspecified)	inactive	–

Compound	Potency	activity change, negative = inhibition
O=C(CCCOc1ccccc1)Nc1cccc(C(=O)O)c1	inactive	–
COc1ccccc1Nc1nc(N)nc(CN(C)C2CCCCC2)n1	10 µM (active)	–
CCOCCCNCc1ccc(OCc2ccc(F)cc2)c(OC)c1	inactive	–
COc1ccccc1CN1CCC(CNC(=O)c2cnn(-c3ccccc3Cl)c2C2CCN(C(=O)OC(C)(C)C)CC2)CC1	inactive	–
CCN1CCN(CCCNC(=O)c2cnn(-c3ccc(C)cc3C)c2C2CCN(C(=O)OC(C)(C)C)CC2)CC1	inactive	–
CC(C)S(=O)(=O)c1oc(-c2ccc(F)cc2)nc1S(=O)(=O)c1ccc(F)cc1	inactive	–
CC(=O)N1CCc2cc(Br)cc(S(=O)(=O)CCC(=O)NCCc3ccc(Cl)cc3)c21	inactive	–
Cc1c(-c2nc(-c3ccc4c(c3)OCO4)no2)nnn1-c1ccc(Br)cc1F	inactive	–
O=C(NCc1ccccn1)c1ccc2nc(-c3ccco3)c(-c3ccco3)nc2c1	11.2 µM (active)	–
OC(c1nnc(-c2ccccc2)o1)c1cccs1 (stereo unspecified)	inactive	–
O=C(CN1CCCCCC1)Nc1c(Cl)cc(Cl)cc1Cl	inactive	–
CC1=Nc2cc(C(=O)NCc3ccc(C)cc3)ccc2Sc2ccc(Cl)cc21	inactive	–
O=S(=O)(c1cccs1)N1CCN(Cc2ccccc2)CC1	inactive	–
CCOc1ccc2oc(=O)cc(CN3CCN(C(=O)c4ccc(F)cc4)CC3)c2c1	inactive	–
CCCC(=O)C1=C(N(C)c2ccccc2)CC(C)(C)C(C(=O)OC)C1=O (stereo unspecified)	inactive	–
O=C(CSc1nccn1Cc1ccc(Cl)cc1)NCc1ccccc1	inactive	–
CCc1ccc(C(=O)NN=C2CCCCCC2)s1	inactive	–
CCc1cccc(-n2nnc(-c3nsc(NC(=O)c4ccc(C)cc4)n3)c2C)c1	inactive	–
Cc1ccc(S(=O)(=O)N2CCN(Cc3cccc(C)c3O)CC2)cc1	inactive	–
O=S(=O)(NCC(c1ccco1)N1CCOCC1)c1cc(F)ccc1F (stereo unspecified)	inactive	–
CC(=O)c1cccc(Nc2ccc3cc(S(=O)(=O)N4CCC(C)CC4)ccc3n2)c1	inactive	–
CC(=O)c1cc(-c2ccccc2)n(CC(=O)NC2CCCCC2)c1C	inactive	–
COC(=O)c1ccc(Cn2c(SCC(=O)N(C)c3ccccc3)nc3ccccc32)cc1	inactive	–
CCC(Sc1nc2n[nH]c(C)c2c(=N)n1-c1ccccc1Cl)C(=O)N(CC)CC (stereo unspecified)	inactive	–
CC(NC(=O)c1cc(Sc2ccc(F)cc2F)nc2ccccc12)c1ccccc1 (stereo unspecified)	inactive	–
CCCCCCC(=O)Nc1nc(C)c(-c2csc(Nc3cccc(OC)c3)n2)s1	50.1 µM (active)	–

Compound	Potency	activity change, negative = inhibition
COc1cccc(NC(=O)C2CCN(c3cc(C)nc4c(-c5ccc(Cl)cc5)c(C)nn34)CC2)c1	inactive	–
CCc1nnc(NC(=O)Cc2cccs2)s1	inactive	–
CCc1ccc(N(CC)C(=O)CCn2cnc3onc(-c4ccc(F)cc4)c3c2=O)cc1	inactive	–
CC(C)c1ccc(S(=O)(=O)Nc2ccc(O)c(Sc3nc4ccccc4s3)c2)cc1	25.1 µM (active)	–
COc1cccc2sc(NNC(=O)c3nc4ccccc4s3)nc12	35.5 µM (active)	–
CCOC(=O)N1CCN(C(=O)CSc2nc(=O)n3cccc(C)c3n2)CC1	inactive	–
O=C(NCCCO)C(=O)Nc1c2c(nn1-c1ccc(F)cc1)CSC2	inactive	–
CCN(CC)CCOc1ccc2c(c1)C(=NNC(=O)c1ccccn1)c1cc(OCCN(CC)CC)ccc1-2	20 µM (active)	–
O=C(NC1CC(=O)N(c2ccc(F)cc2)C1)c1ccc(S(=O)(=O)N2CCCC2)cc1 (stereo unspecified)	inactive	–
COc1ccc2c(c1)N(C)/C(=C1/SC(=S)N(NC(C)=O)C1=O)S2	inactive	–
COc1ccc(-c2cc(=O)c3c(O)cc(O[C@@H]4O[C@H](CO[C@@H]5O[C@@H](C)[C@H](O)[C@@H](O)[C@H]5O)[C@@H](O)[C@H](O)[C@H]4O)cc3o2)cc1O	inactive	–
O=C(Cn1c(=O)n(-c2ccc(F)cc2)c(=O)c2sccc21)Nc1cccc(C(F)(F)F)c1	inactive	–
CCN(CC)c1ccc(NC(=O)CN2CCN(CC(=O)Nc3ccc(Cl)cc3)CC2)cc1	20 µM (active)	–
O=C(Cc1ccc(Cl)cc1)NCC(c1cccs1)S(=O)(=O)c1ccc(Cl)cc1 (stereo unspecified)	inactive	–
COc1ccc(CCNC(=O)c2ccc(CSCc3ccc(C)cc3)o2)cc1OC	inactive	–
CCCCOc1ccc(C(=O)N2CC(=O)Nc3ccc(Br)cc3C2c2ccc(F)cc2)cc1 (stereo unspecified)	inactive	–
Cc1cc(C(=O)OCC(=O)NCc2ccco2)c(C)n1-c1ccccc1	inactive	–
Cc1ccc(CN2CCN(c3ncccn3)CC2)c(C)c1	50.1 µM (active)	–
O/N=C1\CC2(Cc3nonc31)OCCO2	inactive	–
CCOc1cc(C(=O)NCCc2csc3nc(-c4ccc(C)cc4)nn23)cc(OCC)c1OCC	inactive	–
COc1ccc(Cn2cc(C(=O)c3ccc(C)cc3)c(=O)c3cc(OC)c(OC)cc32)cc1	inactive	–
Cc1cc(=O)n(CC(=O)Nc2cccc([N+](=O)[O-])c2)c(-n2nc(C)cc2C)n1	inactive	–
Cc1ccc(C)c(Nc2nnc(-c3ccc(C)c(S(=O)(=O)N4CCCCC4)c3)c3ccccc23)c1	inactive	–
COc1ccc(CCNc2nc(-c3ccc(F)cc3)cc(C(F)(F)F)n2)cc1OC	inactive	–
CCNS(=O)(=O)c1ccc(NC(=O)CSc2nc(-c3ccco3)cc(C(F)(F)F)n2)cc1	inactive	–
CC1=Nc2cc(C(=O)N3CCC(C)CC3)ccc2Sc2ccc(Cl)cc21	inactive	–

Compound	Potency	activity change, negative = inhibition
COc1ccc(/C=C/C2=CC(C)(C)NC(=S)N2)c(OC)c1	39.8 µM (active)	–
C/C(=N\NC(=O)c1ccoc1C)c1ccccc1O	50.1 µM (active)	–
NC(=O)CSc1c[nH]c2ccccc12	inactive	–
COc1ccc(NC(=O)c2ccc3nc(C(C)C)oc3c2)cc1OC	inactive	–
COc1ccc2c(c1OC)C(=O)c1ccccc1C2=O	inactive	–
COc1ccc(-c2nn(CC(=O)Nc3ccccc3F)c3c2cnc2ccc(F)cc23)cc1	inactive	–
COC(=O)N/N=C/c1ccc(/C=N/NC(=O)OC)cc1	inactive	–
Cc1cc(NC(=O)CSc2nnnn2-c2ccc(F)cc2)no1	inactive	–
ON=C1/C(=N\O)CC2(C/C1=N/O)OCCO2	22.4 µM (active)	–
Cc1ccc(Cn2c(=O)n(-c3ccc(C)cc3)c(=O)c3c2c2cc(C)ccc2n3C)cc1	inactive	–
CCc1ccccc1N1C(=O)CN(S(=O)(=O)CC)CC1(C)C(=O)NC1CCCCC1 (stereo unspecified)	inactive	–
CCCCCn1c(=O)[nH]c2cc(C(=O)Nc3cc(C)cc(C)c3)ccc2c1=O	inactive	–
CC(C)Cn1c(-c2ccc(S(=O)(=O)N3CCOCC3)cc2)csc1=Nc1cc(Cl)ccc1Cl	inactive	–
O=C(C1CCN(S(=O)(=O)c2cnc[nH]2)CC1)N1CCN(Cc2ccc3c(c2)OCO3)CC1	inactive	–
NC(=O)NC(CC(=O)NNC(=O)c1ccccn1)c1ccc(Cl)cc1 (stereo unspecified)	inactive	–
CCN(C(=O)Cn1cc(S(=O)(=O)N2CCN(c3ccccc3F)CC2)c2ccccc2c1=O)c1ccc(C)c(C)c1	inactive	–
CCOc1ccc(-c2nonc2NC(=O)c2oc3ccc(C)cc3c2C)cc1OCC	inactive	–
Cc1cc(C(=O)Nc2cccc(C(F)(F)F)c2)c2c(C)nn(-c3cccc(F)c3)c2n1	–	18% [at 57.1 µM]
Cc1ccc(NC(=O)c2nc[nH]c2C(=O)N[C@@H](CCCCNC(=O)OC(C)(C)C)C(=O)OC(C)(C)C)cc1	inactive	–
Cc1cc2c(cc3c(SCc4nc(-c5ccccc5)oc4C)nnc(C)n32)o1	inactive	–
COc1ccc(-c2nc(CN3CCC(C(=O)NCc4ccccc4)CC3)c(C)o2)cc1OC	inactive	–
CSc1nc(-c2ccco2)nn1C(=O)CCc1ccccc1	inactive	–
O=C1/C(=C/c2cccs2)SC(=S)N1C1CCS(=O)(=O)C1 (stereo unspecified)	22.4 µM (active)	–
